# Results as given in PubChem BioAssay AID2058 (Sanford-Burnham Center for Chemical Genomics, 2009).
# Hit rate of the full screen: of about 290,000 compounds, about 150 (0.052%) were called active. Shown is part of a subset that was picked to be rich in actives. Entries with a potency or affinity are not part of this list. Unmarked numbers belong to inactive results.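 How the source made its calls: active means inhibition of at least 50% with at least 30 cells and total cytoplasm GFP at most 10,000,000; inconclusive means under 30 cells or total GFP of 10,000,000 plus; inactive means the rest.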
# Target: G-protein coupled receptor 35 (Homo sapiens) (UniProt Q9HC97)
# Sequence (Q9HC97 whole entry, looked up): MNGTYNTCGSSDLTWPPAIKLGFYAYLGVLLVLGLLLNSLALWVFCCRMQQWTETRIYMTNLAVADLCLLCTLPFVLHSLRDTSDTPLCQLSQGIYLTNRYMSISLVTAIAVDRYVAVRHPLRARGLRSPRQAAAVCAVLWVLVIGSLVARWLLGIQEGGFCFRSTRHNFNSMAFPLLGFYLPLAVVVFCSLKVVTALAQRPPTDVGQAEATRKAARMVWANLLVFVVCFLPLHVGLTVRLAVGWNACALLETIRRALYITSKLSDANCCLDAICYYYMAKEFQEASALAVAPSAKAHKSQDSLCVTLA
# Assay: inhibition of zaprinast-stimulated GPR35 beta-arrestin translocation – imaging, U2OS, beta-arrestin-GFP, zaprinast agonist, primary screen (AID 2058)
# Conditions: zaprinast antagonism, at 10 µM, stronger effect = higher value
row,SMILES,inhibition
1,CCc1ccc(/C=C2/SC(=S)N(CCC(=O)Nc3cccc(C(=O)O)c3)C2=O)cc1,-9.9%
2,CCOC(=O)CC1C(=O)NCCN1c1nc2c(C)cccn2c(=O)c1/C=C1\SC(=S)N(CC(C)C)C1=O (stereo not drawn),58.9% (active)
3,CCOc1ccc(CN2CCN(Cc3cccc4nonc34)CC2CCO)cc1 (stereo not drawn),97.5% (active)
4,CCOc1ccc(NC(=O)C(C)Oc2ccccc2C(=O)Nc2cccc(Cl)c2Cl)cc1 (stereo not drawn),12.3%
5,CCOc1ccc(CNc2ccc3c(c2)nc(C)n3C)cc1,4.9%
6,CCN1CCN(C(=O)c2ccccc2NC(=O)c2ccc(Cl)cc2)CC1,1%
7,CCc1ccc2[nH]c(=O)c(CN(CCN3CCOCC3)C(=O)Nc3ccccc3F)cc2c1,8.5%
8,COc1ccc(COc2ccccc2C(=O)Nc2ccccn2)cc1[N+](=O)[O-],15.8%
9,COc1cccc(/C=C(\C#N)c2nc3ccc(C)cc3[nH]2)c1OCC(=O)O,-10.4%
10,O=C(NCc1nnc(SCc2ccccc2)n1-c1ccccc1)C12CC3CC(CC(C3)C1)C2,-5.7%
11,Cc1c(C(=O)Nc2cccc(N(C)S(C)(=O)=O)c2)cccc1[N+](=O)[O-],-4.4%
12,O=C1/C(=C\c2cc([N+](=O)[O-])ccc2O)SC(=S)N1Cc1ccc(Cl)cc1,61.1% (active)
13,O=C(Nc1nc(-c2cccc([N+](=O)[O-])c2)cs1)C(c1ccccc1)c1ccccc1,0.8%
14,O=C(CCN1C(=O)S/C(=C\c2ccc(Cl)cc2)C1=O)Nc1ccc(C(=O)O)cc1,4.2%
15,CC(C)CCn1c(CN2CCOCC2)nc2c1c(=O)n(C)c(=O)n2C,-9.6%
16,CC(C(=O)NCc1ccco1)n1nc(-c2ccccc2)c2cc(Cl)ccc21 (stereo not drawn),7.1%
17,O=C1CC(c2ccccc2)N1c1ccccc1 (stereo not drawn),8.1%
18,CC(O)CSc1nc2c(c(=O)n(C)c(=O)n2C)n1CCCc1ccccc1 (stereo not drawn),18.8%
19,CCOC(=O)CN1CC23C=CC(O2)C(C(=O)NCc2ccccc2OC)C3C1=O (stereo not drawn),13.9%
20,Cc1ccccc1Cn1c2ccccc2c2cnn(CC(=O)NCCCN3CCN(C)CC3)c(=O)c21,-6.2%
21,O=S(=O)(Nc1nc2ccccc2nc1Cl)c1ccc(Cl)cc1,-9.2%

row,SMILES,inhibition
1,C=CCN1C=CC(=CC=C(C#N)C#N)C=C1,29.6%
2,COC1CCN(C(=O)c2cc(COc3ccc(-n4cncn4)cc3)on2)CC1,17.9%
3,N#Cc1c(Cl)nc(SCc2ccccc2)nc1-c1ccccc1,10.7%
4,COc1ccc(/C=C2\SC(=S)N(CCCC(=O)Nc3ccc(O)cc3)C2=O)cc1,44.8%
5,O=C(CSc1nc(O)c(C2CCCCC2)c(=O)[nH]1)Nc1ccccc1Cl,-1.9%
6,CN1C2C=C3C(C#N)=C(N)C(C#N)(C#N)[C@@H](c4ccsc4)[C@@H]3C1CC2 (stereo partly drawn),-6.4%
7,CCOC(=O)N1CC=C2C(C#N)=C(N)C(C#N)(C#N)[C@H](c3ccc(OCC)c(OCC)c3)[C@H]2C1,-0.6%
8,COc1ccc2c(c1)NC(c1cc(Cl)cc(Cl)c1O)c1cccn1-2 (stereo not drawn),12.6%
9,COc1ccc(C(=O)/C=C/C(=O)N(CC(=O)NC2CCCCC2)CC2CCCO2)c(O)c1 (stereo not drawn),69.1% (active)
10,CCn1cnc2cc(NCc3ccc(OC)cc3)ccc21,-12.4%
11,Cc1ccc(C2=NN(S(C)(=O)=O)C(c3ccc4c(c3)OCO4)C2)cc1 (stereo not drawn),6.3%
12,O=C(CCCN1C(=O)/C(=C\c2cccs2)SC1=S)Nc1cccc(C(=O)O)c1,0.3%
13,Cc1ccc(OCC(=O)N2CCN(C(=O)c3ccncc3)CC2)cc1,-6.5%
14,COC(=O)c1ccc2c(c1)C(C)(C)C(/C=C/c1ccccc1O)=[N+]2C,18.9%
15,Cc1ccc(-c2nnc(N3CC(C)OC(C)C3)c3ccccc23)cc1 (stereo not drawn),13.6%
16,CCOc1ccc(NC(=S)N(CCN2CCOCC2)Cc2cc3cc4c(cc3[nH]c2=O)OCCO4)cc1,6.4%
17,CC1=C(C(=O)OCc2ccccc2)C(c2ccccc2Cl)NC(=O)N1CCCCCC(=O)O (stereo not drawn),0.1%
18,S=c1nc(-c2ccccc2)n(Cc2cccnc2)c2c1CCCC2,14.8%
19,CCCn1c(=O)[nH]c(=O)c2c1nc(-c1ccc(C(F)(F)F)cc1)n2CCOC,2.1%
20,C/C(=N\NC(=O)c1cc(-c2ccc(C)s2)[nH]n1)c1ccncc1,-6.8%
21,O=C(Cn1cccc1C(=O)c1ccccc1)NCCCc1ccccc1,3.3%

row,SMILES,inhibition
1,CCCCCC(=O)N/N=C(\C)c1ccc(Cl)cc1,-9.2%
2,N=C1/C(=C\c2ccc(-c3cc(Cl)cc(Cl)c3)o2)C(=O)N=C2SC=C(c3ccccc3)N12,-4.5%
3,Cc1oc(=O)c(NC(=O)c2cccc(Cl)c2)cc1C(=O)c1ccccc1,-3%
4,CC(=O)N1CC=C2C(C#N)=C(N)C(C#N)(C#N)C(CCc3ccccc3)C2C1 (stereo not drawn),-5.1%
5,Cc1nn(C(C)C(=O)NCCc2ccco2)c(=O)c2nn(-c3ccccc3)c(C)c12 (stereo not drawn),-4%
6,CN(C)/C=C1\SC(=S)N(c2ccc(Br)cc2)C1=O,21.4%
7,Cc1ccc(Cn2ncc3c(N4CCN(c5ccc(C)cc5)CC4)ncnc32)cc1,1.6%
8,O=C(CCN1C(=O)c2ccncc2C1=O)Nc1ccc(F)cc1,3.7%
9,Cc1ccc(S(=O)(=O)N/N=C/c2cccc(OC3CSC3)c2)cc1,9.4%
10,COc1ccc(/C=C(\C#N)C(=O)NC(C)c2ccccc2)cc1O (stereo not drawn),9.9%
11,CC(C)COc1ccc(-c2nnc(-c3ccncc3)o2)cc1,2.8%
12,NNC(=O)c1sc(-c2ccc(Cl)cc2)cc1N,10.1%
13,CSc1nc2ccccc2cc1/C=C(\C#N)c1cccc(C)c1,55.3% (active)
14,CC[n+]1c(/C=C/c2ccc(N(C)C)cc2)ccc2ccccc21,6.3%
15,O=C(Nc1ccccc1F)C1CCCN(S(=O)(=O)c2ccc(-n3cnnn3)cc2)C1 (stereo not drawn),7.9%
16,COC(=O)C1CN(S(=O)(=O)c2cc(OC)ccc2OC)CCS1 (stereo not drawn),-8.4%
17,CCn1c(CC(=O)Nc2ccccc2F)nnc1SCC(=O)N1CCN(c2ccccc2)CC1,-10.6%
18,O=C(N/N=C/c1cccs1)[C@H]1C[C@@H]1c1ccccc1,9.8%
19,CCCCOC(=O)c1ccc(NC(=O)c2ccccc2OC)cc1,12.9%
20,CN(Cc1nc(-c2cccc(Cl)c2)no1)C1CCOCC1,-8.4%
21,CSc1nc2ccccc2cc1/C=C(\C#N)c1ccccc1,3.1%
